Assay [1] concerns the target Tyrosine-protein kinase CSK (Homo sapiens) (UniProt P41240). The note with it: at 1 µM.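 Note: each value is an averaged inhibition reading.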
Assay [2] addresses T1, Discoidin domain-containing receptor 2 (Homo sapiens) (UniProt Q16832).
T1 sequence (whole entry): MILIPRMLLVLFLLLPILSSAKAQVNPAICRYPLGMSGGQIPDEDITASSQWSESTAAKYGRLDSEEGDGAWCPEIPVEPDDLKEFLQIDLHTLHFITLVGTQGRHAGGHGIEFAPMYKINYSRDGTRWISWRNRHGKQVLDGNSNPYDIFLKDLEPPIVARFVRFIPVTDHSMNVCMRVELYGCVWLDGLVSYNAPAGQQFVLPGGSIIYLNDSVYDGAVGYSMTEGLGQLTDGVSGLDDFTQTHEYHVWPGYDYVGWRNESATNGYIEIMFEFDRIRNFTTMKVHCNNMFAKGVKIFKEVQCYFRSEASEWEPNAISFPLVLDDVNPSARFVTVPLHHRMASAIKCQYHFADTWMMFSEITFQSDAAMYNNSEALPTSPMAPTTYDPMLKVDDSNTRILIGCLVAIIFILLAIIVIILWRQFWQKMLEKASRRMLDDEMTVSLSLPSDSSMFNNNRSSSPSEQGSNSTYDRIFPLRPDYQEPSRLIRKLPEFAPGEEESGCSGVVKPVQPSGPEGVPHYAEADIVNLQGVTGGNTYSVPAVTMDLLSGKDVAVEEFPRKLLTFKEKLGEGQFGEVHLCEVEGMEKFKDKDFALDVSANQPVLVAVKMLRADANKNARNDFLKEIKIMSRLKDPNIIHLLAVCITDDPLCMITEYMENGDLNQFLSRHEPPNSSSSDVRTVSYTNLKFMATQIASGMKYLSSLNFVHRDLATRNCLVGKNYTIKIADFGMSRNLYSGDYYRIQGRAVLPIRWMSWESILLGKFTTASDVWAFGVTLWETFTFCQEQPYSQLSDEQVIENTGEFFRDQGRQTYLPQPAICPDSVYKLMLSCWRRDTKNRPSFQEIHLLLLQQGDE
The conditions noted are these: at 0.1 µM.

Assay [3] addresses T1, Discoidin domain-containing receptor 2 (Homo sapiens). The conditions noted are these: at 1 µM.
The target of assay [4] is Epidermal growth factor receptor (Homo sapiens) (UniProt P00533). The conditions noted are these: at 0.1 µM.
Sequence of Epidermal growth factor receptor (Homo sapiens) (P00533 whole entry): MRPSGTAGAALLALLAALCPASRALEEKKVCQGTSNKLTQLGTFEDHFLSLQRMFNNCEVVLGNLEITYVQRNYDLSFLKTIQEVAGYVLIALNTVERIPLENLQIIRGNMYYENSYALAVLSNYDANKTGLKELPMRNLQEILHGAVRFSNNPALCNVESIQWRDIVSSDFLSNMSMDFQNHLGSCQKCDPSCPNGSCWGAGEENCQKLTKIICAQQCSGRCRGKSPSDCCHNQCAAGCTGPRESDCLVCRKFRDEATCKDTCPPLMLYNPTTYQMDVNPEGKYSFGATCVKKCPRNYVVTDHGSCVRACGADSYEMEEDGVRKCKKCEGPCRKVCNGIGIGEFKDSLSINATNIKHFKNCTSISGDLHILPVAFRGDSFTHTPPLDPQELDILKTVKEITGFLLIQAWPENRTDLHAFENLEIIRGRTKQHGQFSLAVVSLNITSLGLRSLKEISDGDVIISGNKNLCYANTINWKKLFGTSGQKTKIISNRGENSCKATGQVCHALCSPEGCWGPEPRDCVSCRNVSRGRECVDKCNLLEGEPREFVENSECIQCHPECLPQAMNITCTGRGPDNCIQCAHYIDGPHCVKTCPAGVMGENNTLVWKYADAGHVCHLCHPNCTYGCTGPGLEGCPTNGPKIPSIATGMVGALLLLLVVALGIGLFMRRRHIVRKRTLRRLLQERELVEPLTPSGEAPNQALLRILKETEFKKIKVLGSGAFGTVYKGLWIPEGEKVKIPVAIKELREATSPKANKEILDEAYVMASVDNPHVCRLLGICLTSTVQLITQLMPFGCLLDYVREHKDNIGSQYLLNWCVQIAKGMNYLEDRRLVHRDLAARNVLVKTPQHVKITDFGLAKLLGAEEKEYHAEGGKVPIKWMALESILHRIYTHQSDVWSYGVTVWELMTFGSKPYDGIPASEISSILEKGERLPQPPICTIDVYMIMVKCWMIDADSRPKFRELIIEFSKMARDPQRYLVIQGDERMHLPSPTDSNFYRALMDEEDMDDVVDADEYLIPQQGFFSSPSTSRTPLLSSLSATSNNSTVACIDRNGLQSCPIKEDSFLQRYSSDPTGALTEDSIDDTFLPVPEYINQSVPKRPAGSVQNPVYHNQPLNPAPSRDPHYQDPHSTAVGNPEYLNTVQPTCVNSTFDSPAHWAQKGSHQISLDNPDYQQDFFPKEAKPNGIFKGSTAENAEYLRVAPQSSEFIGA
Assay [5] shares this target. The conditions noted are these: at 1 µM.
Assay [6] relates to Epidermal growth factor receptor (Homo sapiens), P00533 [L858R]. The note with it: at 0.1 µM.
Sequence of Epidermal growth factor receptor (Homo sapiens), P00533 [L858R] (P00533 whole entry L858R): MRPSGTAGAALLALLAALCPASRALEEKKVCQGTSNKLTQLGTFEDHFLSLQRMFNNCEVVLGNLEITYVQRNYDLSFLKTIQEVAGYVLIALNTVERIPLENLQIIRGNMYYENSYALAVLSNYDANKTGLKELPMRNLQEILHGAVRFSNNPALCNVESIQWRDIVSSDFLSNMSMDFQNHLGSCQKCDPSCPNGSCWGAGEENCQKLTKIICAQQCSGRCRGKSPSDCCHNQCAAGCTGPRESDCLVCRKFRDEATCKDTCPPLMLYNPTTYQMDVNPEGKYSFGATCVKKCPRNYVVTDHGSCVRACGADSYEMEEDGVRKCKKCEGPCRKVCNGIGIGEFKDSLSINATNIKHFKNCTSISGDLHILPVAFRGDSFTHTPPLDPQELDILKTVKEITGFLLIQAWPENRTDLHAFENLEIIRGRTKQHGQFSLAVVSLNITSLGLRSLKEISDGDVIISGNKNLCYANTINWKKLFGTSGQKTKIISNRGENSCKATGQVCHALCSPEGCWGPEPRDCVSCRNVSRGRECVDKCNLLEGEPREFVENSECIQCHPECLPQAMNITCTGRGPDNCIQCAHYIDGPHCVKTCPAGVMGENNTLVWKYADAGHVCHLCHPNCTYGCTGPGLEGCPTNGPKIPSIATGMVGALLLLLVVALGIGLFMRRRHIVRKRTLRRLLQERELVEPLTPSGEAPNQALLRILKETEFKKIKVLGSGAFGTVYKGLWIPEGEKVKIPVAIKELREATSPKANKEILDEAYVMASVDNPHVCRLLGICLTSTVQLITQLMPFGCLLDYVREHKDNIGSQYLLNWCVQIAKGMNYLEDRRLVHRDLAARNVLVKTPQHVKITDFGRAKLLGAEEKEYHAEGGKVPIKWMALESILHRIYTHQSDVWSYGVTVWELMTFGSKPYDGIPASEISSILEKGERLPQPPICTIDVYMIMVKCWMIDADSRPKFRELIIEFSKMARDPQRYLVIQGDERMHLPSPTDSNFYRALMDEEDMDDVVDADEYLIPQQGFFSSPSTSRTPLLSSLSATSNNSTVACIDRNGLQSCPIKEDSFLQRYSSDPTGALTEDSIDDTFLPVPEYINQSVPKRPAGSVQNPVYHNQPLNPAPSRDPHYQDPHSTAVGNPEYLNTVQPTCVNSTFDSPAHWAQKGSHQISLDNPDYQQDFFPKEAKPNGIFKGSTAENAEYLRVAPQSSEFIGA
Assay [7] has the same test system. The note with it: at 1 µM.
Assay [8] has as its system Epidermal growth factor receptor (Homo sapiens), P00533 [L861Q]. The note with it: at 0.1 µM.
For assay [9] the test system is unchanged. The note with it: at 1 µM.
The subject of assay [10] is Epidermal growth factor receptor (Homo sapiens), P00533 [T790M]. The note with it: at 0.1 µM.
For assay [11] the test system is unchanged. The note with it: at 1 µM.
Assay [12] has as its system Epidermal growth factor receptor (Homo sapiens), P00533 [L858R,T790M]. The note with it: at 0.1 µM.
The test system is the same in assay [13]. The conditions noted are these: at 1 µM.
In assay [14] the target is Ephrin type-A receptor 2 (Homo sapiens) (UniProt P29317). The note with it: at 0.1 µM.
Assay [15] has the same target. The conditions noted are these: at 1 µM.
The target of assay [16] is T2, Ephrin type-A receptor 3 (Homo sapiens) (UniProt P29320).
T2 sequence (whole entry): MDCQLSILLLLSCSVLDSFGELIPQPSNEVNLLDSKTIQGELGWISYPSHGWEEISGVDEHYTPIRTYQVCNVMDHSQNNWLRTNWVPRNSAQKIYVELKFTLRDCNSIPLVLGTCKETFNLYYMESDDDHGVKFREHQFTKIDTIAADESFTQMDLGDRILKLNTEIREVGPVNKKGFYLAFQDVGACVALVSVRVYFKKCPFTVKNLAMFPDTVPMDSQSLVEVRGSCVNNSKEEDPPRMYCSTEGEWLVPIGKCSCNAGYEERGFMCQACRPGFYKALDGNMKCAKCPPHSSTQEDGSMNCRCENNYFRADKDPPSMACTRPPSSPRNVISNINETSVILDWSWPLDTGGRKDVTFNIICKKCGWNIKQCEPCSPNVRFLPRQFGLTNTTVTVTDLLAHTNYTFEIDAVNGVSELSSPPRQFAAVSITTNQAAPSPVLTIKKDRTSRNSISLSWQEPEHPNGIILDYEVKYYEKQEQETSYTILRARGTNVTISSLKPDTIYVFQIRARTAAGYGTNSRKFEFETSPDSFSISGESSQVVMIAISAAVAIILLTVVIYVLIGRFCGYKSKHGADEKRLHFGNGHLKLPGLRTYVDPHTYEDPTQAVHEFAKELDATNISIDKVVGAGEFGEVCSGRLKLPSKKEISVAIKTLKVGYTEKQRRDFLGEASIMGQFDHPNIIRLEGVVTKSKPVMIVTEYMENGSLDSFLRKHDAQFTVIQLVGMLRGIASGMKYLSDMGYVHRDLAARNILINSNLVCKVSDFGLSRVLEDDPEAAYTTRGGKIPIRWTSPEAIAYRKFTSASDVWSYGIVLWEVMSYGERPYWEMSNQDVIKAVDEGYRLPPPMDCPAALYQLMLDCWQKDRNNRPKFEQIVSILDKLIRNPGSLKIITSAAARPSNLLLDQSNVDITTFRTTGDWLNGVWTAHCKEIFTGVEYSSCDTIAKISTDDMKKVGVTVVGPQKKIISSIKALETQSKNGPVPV
The conditions noted are these: at 0.1 µM.

The target in assay [17] is T2, Ephrin type-A receptor 3 (Homo sapiens). The note with it: at 1 µM.
Assay [18] has as its target Ephrin type-A receptor 4 (Homo sapiens) (UniProt P54764). The conditions noted are these: at 0.1 µM.
Assay [19] shares this target. The note with it: at 1 µM.
Assay [20] has as its target T3, Ephrin type-B receptor 2 (Homo sapiens) (UniProt P29323).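 Note: reported as mean inhibition of EPHB2, from the GSK PKIS dataset.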
T3 sequence (whole entry): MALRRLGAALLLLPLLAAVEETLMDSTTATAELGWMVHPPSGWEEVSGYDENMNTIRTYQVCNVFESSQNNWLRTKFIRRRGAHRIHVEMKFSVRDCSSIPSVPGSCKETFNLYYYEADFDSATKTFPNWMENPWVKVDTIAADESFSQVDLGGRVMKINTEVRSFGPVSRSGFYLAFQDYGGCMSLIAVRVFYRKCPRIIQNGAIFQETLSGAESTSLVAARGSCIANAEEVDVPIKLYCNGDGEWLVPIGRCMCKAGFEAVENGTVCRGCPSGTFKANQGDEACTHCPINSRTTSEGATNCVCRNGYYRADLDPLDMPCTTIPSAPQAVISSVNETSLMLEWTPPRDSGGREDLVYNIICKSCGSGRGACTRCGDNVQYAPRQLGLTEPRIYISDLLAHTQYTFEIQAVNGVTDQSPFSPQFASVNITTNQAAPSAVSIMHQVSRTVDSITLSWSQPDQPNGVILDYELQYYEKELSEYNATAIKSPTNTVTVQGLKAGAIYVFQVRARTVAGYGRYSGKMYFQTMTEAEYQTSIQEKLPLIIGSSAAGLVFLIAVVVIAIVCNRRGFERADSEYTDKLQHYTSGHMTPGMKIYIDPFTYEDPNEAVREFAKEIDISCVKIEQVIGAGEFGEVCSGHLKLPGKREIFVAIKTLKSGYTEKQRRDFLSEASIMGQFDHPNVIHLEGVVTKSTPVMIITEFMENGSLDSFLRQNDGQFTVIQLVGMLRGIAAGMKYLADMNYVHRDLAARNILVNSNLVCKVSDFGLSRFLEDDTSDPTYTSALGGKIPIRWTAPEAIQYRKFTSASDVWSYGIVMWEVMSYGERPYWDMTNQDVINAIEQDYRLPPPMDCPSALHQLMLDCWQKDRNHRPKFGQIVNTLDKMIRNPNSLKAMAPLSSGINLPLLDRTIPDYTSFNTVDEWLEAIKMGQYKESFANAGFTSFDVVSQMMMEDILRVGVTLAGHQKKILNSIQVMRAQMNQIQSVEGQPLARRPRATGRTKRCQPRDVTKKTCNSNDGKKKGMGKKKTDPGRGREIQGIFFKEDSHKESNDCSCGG
The note with it: at 0.1 µM.

The term inhibition denotes the change of the read-out against control, counted positive when it falls.

Sequence of Tyrosine-protein kinase CSK (Homo sapiens) (P41240 2-450 limits assumed): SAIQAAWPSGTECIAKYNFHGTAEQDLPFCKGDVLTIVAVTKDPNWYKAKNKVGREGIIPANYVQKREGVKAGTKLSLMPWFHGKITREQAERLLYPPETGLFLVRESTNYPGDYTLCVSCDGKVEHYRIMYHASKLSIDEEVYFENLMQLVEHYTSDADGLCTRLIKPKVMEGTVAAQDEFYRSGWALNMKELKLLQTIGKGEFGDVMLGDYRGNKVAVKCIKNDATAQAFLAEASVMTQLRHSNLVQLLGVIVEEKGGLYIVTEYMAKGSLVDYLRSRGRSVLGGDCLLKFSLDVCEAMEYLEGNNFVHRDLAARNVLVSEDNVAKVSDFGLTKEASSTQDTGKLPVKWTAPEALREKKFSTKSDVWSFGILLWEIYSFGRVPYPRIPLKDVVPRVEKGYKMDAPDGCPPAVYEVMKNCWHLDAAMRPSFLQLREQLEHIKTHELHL
Sequence of Epidermal growth factor receptor (Homo sapiens), P00533 [T790M] (P00533 whole entry T790M): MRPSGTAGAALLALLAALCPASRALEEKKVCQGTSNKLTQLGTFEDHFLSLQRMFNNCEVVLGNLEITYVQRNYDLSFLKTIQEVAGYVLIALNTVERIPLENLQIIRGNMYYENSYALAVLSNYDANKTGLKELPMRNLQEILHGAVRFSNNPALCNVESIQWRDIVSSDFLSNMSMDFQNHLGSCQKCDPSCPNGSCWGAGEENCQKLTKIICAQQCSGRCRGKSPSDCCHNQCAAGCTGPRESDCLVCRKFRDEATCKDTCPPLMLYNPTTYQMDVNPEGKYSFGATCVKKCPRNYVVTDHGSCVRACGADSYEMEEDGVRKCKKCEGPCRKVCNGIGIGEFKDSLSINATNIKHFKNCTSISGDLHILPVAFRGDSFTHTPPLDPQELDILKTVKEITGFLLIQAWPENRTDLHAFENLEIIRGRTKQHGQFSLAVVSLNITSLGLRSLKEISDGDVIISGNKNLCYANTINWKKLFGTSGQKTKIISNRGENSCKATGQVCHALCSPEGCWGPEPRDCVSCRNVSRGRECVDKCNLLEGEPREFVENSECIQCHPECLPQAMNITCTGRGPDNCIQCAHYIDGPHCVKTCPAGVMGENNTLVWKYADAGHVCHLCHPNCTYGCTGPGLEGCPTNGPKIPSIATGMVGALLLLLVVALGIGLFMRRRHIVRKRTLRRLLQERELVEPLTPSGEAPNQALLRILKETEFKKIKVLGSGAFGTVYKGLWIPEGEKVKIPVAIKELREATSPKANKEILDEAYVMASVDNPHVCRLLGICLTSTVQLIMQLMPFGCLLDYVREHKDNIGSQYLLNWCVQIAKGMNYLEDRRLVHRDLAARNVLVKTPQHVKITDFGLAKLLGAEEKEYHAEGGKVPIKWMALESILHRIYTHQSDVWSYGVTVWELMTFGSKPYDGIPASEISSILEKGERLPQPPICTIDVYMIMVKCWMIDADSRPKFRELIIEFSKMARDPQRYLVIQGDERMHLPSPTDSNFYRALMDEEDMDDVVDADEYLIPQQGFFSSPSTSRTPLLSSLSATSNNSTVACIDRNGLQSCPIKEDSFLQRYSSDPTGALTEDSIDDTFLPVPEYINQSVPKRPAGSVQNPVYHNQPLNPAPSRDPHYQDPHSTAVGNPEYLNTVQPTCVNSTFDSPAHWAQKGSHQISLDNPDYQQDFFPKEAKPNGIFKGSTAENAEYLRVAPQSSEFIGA
Sequence of Ephrin type-A receptor 4 (Homo sapiens) (P54764 whole entry): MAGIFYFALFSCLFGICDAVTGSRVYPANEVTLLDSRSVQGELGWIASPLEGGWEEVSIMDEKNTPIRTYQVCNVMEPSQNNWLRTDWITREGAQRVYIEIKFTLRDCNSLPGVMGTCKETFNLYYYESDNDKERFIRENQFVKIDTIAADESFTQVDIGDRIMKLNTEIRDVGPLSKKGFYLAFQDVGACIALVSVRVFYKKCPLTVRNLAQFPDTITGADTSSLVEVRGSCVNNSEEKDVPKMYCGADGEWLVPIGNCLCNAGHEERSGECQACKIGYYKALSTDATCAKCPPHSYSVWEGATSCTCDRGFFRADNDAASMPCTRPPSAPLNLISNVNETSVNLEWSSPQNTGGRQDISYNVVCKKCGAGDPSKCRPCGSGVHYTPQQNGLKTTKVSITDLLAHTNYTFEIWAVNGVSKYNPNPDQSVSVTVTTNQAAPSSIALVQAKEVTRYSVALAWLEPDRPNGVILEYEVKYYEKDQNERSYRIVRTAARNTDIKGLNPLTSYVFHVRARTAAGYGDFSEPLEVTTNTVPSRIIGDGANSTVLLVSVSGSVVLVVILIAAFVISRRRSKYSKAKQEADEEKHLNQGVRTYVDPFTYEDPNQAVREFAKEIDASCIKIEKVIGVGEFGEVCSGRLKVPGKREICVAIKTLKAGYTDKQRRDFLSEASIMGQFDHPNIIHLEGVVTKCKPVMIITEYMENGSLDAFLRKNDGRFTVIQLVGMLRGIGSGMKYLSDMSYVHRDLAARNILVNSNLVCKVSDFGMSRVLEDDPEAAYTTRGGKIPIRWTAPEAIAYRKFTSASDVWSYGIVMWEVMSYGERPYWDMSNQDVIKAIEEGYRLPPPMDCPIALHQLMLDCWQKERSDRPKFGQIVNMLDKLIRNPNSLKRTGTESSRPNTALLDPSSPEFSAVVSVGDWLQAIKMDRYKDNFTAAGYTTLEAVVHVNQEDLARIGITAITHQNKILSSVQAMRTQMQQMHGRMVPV

In the case of `NC(=O)c1cc(-c2ccncc2)cc(-c2ccccc2)c1N`, the inhibition in [1] was 16.1%; in [2], 4.49%; in [3], 27.6%; in assay [4], 8.28%; in assay [5], 18%; in assay [6] it was 4.58%. Moreover, the inhibition in assay [7] came to 39.7%; in assay [8] it was 3.24%; in [9] it was 11.9%; in [10] it was 1.64%; in assay [11], 2.91%; in assay [12], 3.41%. Moreover, the inhibition in assay [13] was 9.94%; in [14], 15.2%; in [15] it was 56.3%; in assay [16] it was 5.37%; in assay [17], 8.77%; in [18], 19.8%. Also, the inhibition turned out to be 62.8% in assay [19] and 16.5% in assay [20].

Consider `Fc1ccc(-c2ncn(C3CCNCC3)c2-c2ccnc(Oc3ccc(Oc4ccccc4)cc3)n2)cc1`, for which the inhibition is 3.28% in assay [1]; 2.83% in assay [2]; 14.8% in assay [3]; 2.08% in assay [4]; 4.02% in assay [5]; -0.18% in assay [6]. The inhibition in assay [7] came to 11.3%; in assay [8], 2.06%; in assay [9], 6.3%; in assay [10], 1.46%; in assay [11], 4.11%; in [12], 1.7%. The inhibition came to 6.06% in assay [13]; 1.86% in assay [14]; 1.01% in [15]; 2.44% in [16]; 4.03% in assay [17]; 6.9% in assay [18]. Further, the results for the inhibition in [19] and in assay [20] were 7.87% and 7.52%, respectively.

On to `COc1ccc2ncn(-c3cc(O[C@H](C)c4ccccc4Cl)c(C(N)=O)s3)c2c1`, for which the inhibition in assay [1] was 4.14%; in assay [2], 1.2%; in assay [3] it was 0.87%; in [4] it was -5.57%; in [5], -2.35%; in assay [6] it was 0.76%. Besides, the inhibition in assay [7] was 6.08%; in [8], 3.26%; in assay [9], 1.91%; in assay [10], 1.16%; in assay [11], 1.63%; in [12], 1.69%. For the same molecule, the inhibition was 4.57% in [13]; -1.86% in assay [14]; -2.71% in assay [15]; -1.12% in [16]; 1.39% in [17]; 6.03% in [18]. In addition, the inhibition amounted to 9.66% in assay [19] and 6.75% in assay [20].

For `Clc1ccc(CNc2nccc(-c3cnn4ncccc34)n2)cc1`, the inhibition in assay [1] was 2.58%; in [2], 1.86%; in assay [3], 4.61%; in assay [4] it was 0.75%; in assay [5] it was 3.24%; in [6], 3.13%. Besides, the inhibition was 5.2% in assay [7]; -1.04% in assay [8]; 0.71% in assay [9]; 0.11% in assay [10]; -0.46% in assay [11]; 0.01% in assay [12]. Moreover, the inhibition in assay [13] was 3.09%; in [14], 1.88%; in [15] it was 1.02%; in assay [16] it was 2.21%; in assay [17], 3.84%; in assay [18] it was 5.02%. Moreover, the inhibition is 13% in assay [19] and 7.93% in assay [20].

As to `Fc1ccc(-c2ncn(CCCN3CCOCC3)c2-c2ccncc2)cc1`, the inhibition was -6.18% in assay [1]; 0.11% in [2]; -0.13% in assay [3]; 0.44% in assay [4]; 1.09% in assay [5]; -0.51% in assay [6]. Further, the inhibition in [7] is -2.87%; in assay [8], -1.64%; in [9], -2.82%; in assay [10], -1.82%; in assay [11], -1.55%; in assay [12], -3.9%. The inhibition in assay [13] stood at 1.72%; in assay [14], 0.95%; in [15], 1.3%; in [16], 1.04%; in assay [17], 0.84%; in assay [18] it was 1.1%. Besides, the values for the inhibition in assay [19] and in [20] were -5.4% and -4.85%, respectively.

As to `COc1cc(C)c(N(C)C(=O)CN(C)C)cc1Nc1nc(Nc2cccc(F)c2C(N)=O)c2cc[nH]c2n1`, the inhibition in assay [1] was -1.53%; in [2] it was 0.29%; in assay [3], 0.56%; in assay [4], -4.88%; in assay [5], -1.47%; in assay [6], -1.11%. For the same molecule, the inhibition is 1.56% in [7]; 1.84% in assay [8]; -2.41% in assay [9]; 0.93% in assay [10]; 1.09% in assay [11]; -0.19% in [12]. Moreover, the inhibition in assay [13] was 1.92%; in assay [14], -2.68%; in assay [15] it was -4.61%; in [16], -1.1%; in assay [17] it was -3.2%; in assay [18] it was 3.77%. For the same molecule, the inhibition in assay [19] is -1.31%; in assay [20], 2.81%.
